Here are results for 6 compounds from PubChem BioAssay AID504710 (Sanford-Burnham Center for Chemical Genomics, 2011).

As a reminder, the inhibition is the change of the read-out against control, counted positive when it falls.

The source made the active and inactive calls.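 How the source made its calls: active means inhibition reaching about 16% in any single replicate (limit read from the data); inactive means the rest.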

Hexokinase HKDC1 (Homo sapiens), sequence (Q2TB90 whole entry, looked up): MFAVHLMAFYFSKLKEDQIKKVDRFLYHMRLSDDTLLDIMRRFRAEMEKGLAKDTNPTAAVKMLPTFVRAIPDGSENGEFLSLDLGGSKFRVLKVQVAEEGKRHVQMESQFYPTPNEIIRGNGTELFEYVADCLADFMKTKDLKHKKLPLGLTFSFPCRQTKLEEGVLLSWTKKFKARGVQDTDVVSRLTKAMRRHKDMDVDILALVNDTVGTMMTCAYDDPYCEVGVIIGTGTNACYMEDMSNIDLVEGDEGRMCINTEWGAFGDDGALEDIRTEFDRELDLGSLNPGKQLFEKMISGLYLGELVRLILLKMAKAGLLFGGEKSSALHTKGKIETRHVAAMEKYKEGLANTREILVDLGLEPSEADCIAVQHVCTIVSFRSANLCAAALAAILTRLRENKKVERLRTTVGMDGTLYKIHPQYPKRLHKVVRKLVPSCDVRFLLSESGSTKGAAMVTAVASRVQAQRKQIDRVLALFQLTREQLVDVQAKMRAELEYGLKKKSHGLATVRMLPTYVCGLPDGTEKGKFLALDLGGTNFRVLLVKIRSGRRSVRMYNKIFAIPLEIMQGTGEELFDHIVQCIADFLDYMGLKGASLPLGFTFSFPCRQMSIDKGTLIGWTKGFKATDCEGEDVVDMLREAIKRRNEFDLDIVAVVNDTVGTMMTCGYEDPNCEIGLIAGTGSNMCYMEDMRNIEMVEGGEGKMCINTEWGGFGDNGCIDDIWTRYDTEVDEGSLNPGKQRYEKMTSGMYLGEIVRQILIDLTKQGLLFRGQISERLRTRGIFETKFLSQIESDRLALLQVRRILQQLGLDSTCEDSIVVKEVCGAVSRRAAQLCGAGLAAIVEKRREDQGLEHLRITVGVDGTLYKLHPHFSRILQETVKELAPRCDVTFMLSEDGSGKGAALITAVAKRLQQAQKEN

The experiment has as its target Hexokinase HKDC1 (Homo sapiens) (UniProt Q2TB90). Kind of experiment: HKDC1 hexokinase inhibitors, confirmation, biochemical, single concentration (AID 504710). The following applies: recombinant HKDC1, G6PDH/diaphorase/resazurin fluorescence; at 20 µM; stronger effect = higher value. For orientation: The colour change of resazurin is a common sign of viable cells or microbes.
As to `Cc1ccc(N2C(=O)NC(=O)/C(=C\c3cc(C)n(-c4sc5c(c4C#N)CCCC5)c3C)C2=O)cc1`, the inhibition is 77.3% (active).
To `CC[C@H](C)/C=C(C)/C=C/C1=CC2=C(Cl)C(=O)[C@@](C)(OC(C)=O)C(=O)C2=CO1` belongs 45.8% (active).
To `Cc1cccc(N2C(=O)NC(=O)/C(=C\c3ccc4c(c3)CCCN4Cc3ccccc3)C2=O)c1` belongs 45.2% (active); to `COC(=O)[C@@H]1[C@@H](C(=O)OC)C2(c3ccccc3-c3ccccc32)N(c2ccc(Cl)cc2)N1C#N`, 43.1% (active); to `COC(=O)C[C@]1(C(=O)OC)CN(C#N)N(c2ccc(Cl)cc2)C12c1ccccc1-c1ccccc12`, 62.4% (active).
For `COC(=O)C1CN(C#N)N(c2ccc(Cl)cc2)C12c1ccccc1-c1ccccc12` (stereo unspecified), the inhibition was 73.6% (active).
